Pf growth 48h: inhibits P. falciparum growth in the first generation, 48 h; Potency, µM (highest dose often 28.7 µM), for inactives: at the highest dose activity change, negative = inhibition, most hits filed as inhibitors; P. falciparum luciferase growth in erythrocytes, 48 h; 5.9% of 310,000 active; note: potency is the fitted concentration of half-maximal effect; % is set by controls: 0 for no effect and ±100 for the full control effect
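Parasite viability was followed by luminescence of a genomically integrated firefly luciferase. Cultures held 0.1% parasitemia at 2% hematocrit (final), incubated under 5% CO2 at 37 C.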
CHX counter-1: counter-screen hit for Shiga toxin inhibitors, cycloheximide; cell reporter, cycloheximide protein synthesis inhibition counterscreen; max response, %; 12% of 300,000 active; AID 2314; in the data active = max response mostly above about 13%, no sharp cut-off; inactive = mostly below about 14%; note: read at 38.3 µM for the half of the compounds with a filed dose; 0% is about no effect
HCV inh: inhibitors of hepatitis C virus infection; Huh7.5.1 HCVcc-Cre infection, luciferase reporter, 44 h; Potency, µM (doses to about 41.8 µM), for the others: at the top dose activity change, negative = inhibition, usual class: inhibitors; 3.4% of 340,000 active; AID 651820; note: potency is the fitted concentration of half-maximal effect; % is set by controls: 0 for no effect and ±100 for the full control effect
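A cell-based infection assay in which seeded cells (1,000 per well) receive test compound after 4 h, are inoculated with HCVcc-Cre at approximately 0.5 moi, and are incubated 44 h before luminescence detection.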
Pf growth 96h: inhibits malaria parasite growth, 96 h. P. falciparum luciferase reporter growth, 96 h. Potency, µM (series often up to 28.7 µM), for the others: at the highest dose activity change, negative = inhibition, actives largely listed as inhibitors. 6.9% of 320,000 active. AID 504834; note: potency is the fitted concentration of half-maximal effect; % is set by controls: 0 for no effect and ±100 for the full control effect
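Luminescence readout: decreased luciferase signal marks inhibited growth of reporter-expressing P. falciparum in infected red cells (2% hematocrit, 0.05% parasitemia final), exposed to compound two generations (96 h, 37 C, 5% CO2).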
Shiga toxin inh: blocks Shiga toxin action in Vero cells | Vero cells, Shiga toxin protein synthesis inhibition reporter | inhibition, % at 38.7 µM | 9.2% of 290,000 active | AID 2315; in the data active = inhibition mostly above about 28%, no sharp cut-off; inactive = mostly below about 43%; note: 0% is about no effect
AMA1 RON2 block: AMA1-RON2 (P. falciparum) interaction inhibition. AID 720542. 0.2% of 360,000 active. AlphaScreen AMA1-biotinylated RON2 peptide binding. Potency, µM (titrated, usually from 58.2 µM), inactives show at the highest dose activity change, negative = inhibition, hits mostly inhibitors;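 note: potency is the fitted concentration of half-maximal effect; 0% = vehicle wells and -100% = peptide control; nearly all actives have a fitted effect of over 45% in size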
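AMA1 (3D7) with his tag at 25 nM final met compounds first, then biotinylated RON2 peptide at 25 nM; detection used donor plus acceptor beads, 10 µg/mL apiece, read by AlphaScreen after 30 min at room temperature.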
CHX counter-2: protein synthesis counter-screen activity for Shiga toxin hits; Cycloheximide counterscreen, protein synthesis reporter, Shiga toxin assay; 3% of 510 active; AID 2318; shares compounds with Shiga toxin inh; Potency, µM (series often up to 38.3 µM), inactives show at the top dose activity (activation), hits mostly activators; calls by dose curve; note: potency is the fitted concentration of half-maximal effect; 0% is about no effect
* hit, by the source's call; ? = inconclusive; nt = no result shown; [ ] = dose if it differs, or a comment. Most compounds without a hit are left out; they make up all but 21% or so of the library. Unless noted, calls come from the whole dose curve; as a rule, active = well fitted curve in the direction sought with a large enough effect; inconclusive = small, poorly fitted or top-dose-only effect, or another doubt; inactive = no such curve, though single readings can be large; an effect the other way counts as inactive or inconclusive.

SMILES | Pf growth 48h | CHX counter-1 | HCV inh | Pf growth 96h | Shiga toxin inh | AMA1 RON2 block | others
Cc1cc(OCC(=O)NNC(=O)c2ccncc2)ccc1C(C)C | ? | nt | 28% | 10% | nt | 68%
O=C(NCCC1=CCCCC1)C1CCN(S(=O)(=O)c2cccc3cccnc23)CC1 | -14% | 9 | ? | ? | active | -1% | CHX counter-2=3%
CCCCSCCCNC(=O)CCCN1C(=O)c2ccccc2Sc2ncccc21 | ? | 2 | -1% | ? | 32* | -9% | CHX counter-2=5%
Cc1ccc(NC(=O)C(C)N=C2NS(=O)(=O)c3ccccc32)cc1 (stereo not drawn) | -35%[5.75 µM] | 8 | 36% | 30% | 35* | ? | CHX counter-2=-2%
COc1ccccc1CNc1nc2ccccc2n1CCN1CCCCC1 | ? | 10 | ? | ? | 66* | -11% | CHX counter-2=-4%
CCOc1cc(S(=O)(=O)N2CCN(Cc3ccccc3)CC2)ccc1Br | -73% | 7 | 3% | 69% | 136* | -17% | CHX counter-2=0%
CCOC(=O)C1CCCN(c2nc3ccccc3nc2C(C#N)C(=O)OCC)C1 (stereo not drawn) | ? | -1 | ? | 7.4µM* | 133* | -6% | CHX counter-2=-3%
COc1ccc(CCNC(=O)COC(=O)c2ccc(C)s2)cc1OC | -24% | nt | -12% | ? | nt | -8%
CC(=O)Nc1ccc(/C=C/c2ccc3c([N+](=O)[O-])cccc3n2)cc1 | 321% | 33* | -9% | 270% | 70* | -2%
COCCNC(=S)N1CCc2cc(OC)c(OC)cc2C1COc1ccc(F)cc1 (stereo not drawn) | ? | 7 | -14% | 35% | -16 | -10%
N#Cc1ccc(NN=Nc2ccccc2C#N)cc1 | nt | nt | nt | nt | nt | -1%
CCOc1ccc(NC(=S)Nc2ccc(OCc3ccccc3)cc2)cc1 | -24% | 11* | 13% | -12% | 4 | -1%
O=C(NNc1nc2cc3c(cc2s1)OCCO3)c1ccc(F)cc1 | 31% | 33* | -15% | 6% | 46 | 82%
c1ccc(CNc2ncnc3sccc23)cc1 | 21% | -2 | 6% | 22% | -3 | 1%
COCCn1c(=NC(=O)CCS(=O)(=O)c2ccccc2)sc2cc(C(=O)OC)ccc21 | 1% | -1 | 10% | 8% | 27 | -8%
C=CCc1cc(C)ccc1OCC(O)CN1CCN(c2ccccc2)CC1 (stereo not drawn) | -52% | -2 | -26% | -1% | 33* | -26% | CHX counter-2=0%
CC(NC(=O)CN1CCN(S(=O)(=O)c2ccc(Br)cc2)CC1)c1ccccc1 (stereo not drawn) | ? | nt | -7% | -5% | nt | -7%
COc1ccc(OCC(O)CN2CC(C)OC(C)C2)cc1 (stereo not drawn) | -29% | 0 | 7% | 134% | -8 | 1%
CCOC(=O)N1CCN(S(=O)(=O)c2cc([N+](=O)[O-])c(C)cc2C)CC1 | 0% | -3 | 15% | 12% | 16 | -7%
O=C(NCCS(=O)(=O)NC1CCCC1)c1ccccc1 | 26% | nt | 10% | 59% | nt | -2%
CCOc1ccccc1Nc1ncnc2c1cnn2-c1ccccc1 | ? | 9 | ? | ? | -3 | 8%
COc1ccc(OC)c(CCNC(=O)CS(=O)(=O)Cc2nc(-c3ccc(C)cc3)oc2C)c1 | 9% | 1 | 3.5µM* | 53% | -9 | -3%
OC(c1ccccc1)(c1nc(-c2ccc3ccccc3c2)cs1)C(F)(F)F (stereo not drawn) | nt | nt | nt | nt | nt | -9%
CC(=O)c1ccc(OCC(=O)Nc2cccc(S(=O)(=O)N3CCCC3)c2)cc1 | ? | nt | ? | 4.1µM* | nt | 7%
CCOc1ccc(CCNC(=O)c2ccc(N3CCCC3=O)cc2)cc1OCC | -14% | -2 | ? | ? | 46 | -8%
SMILES | Pf growth 48h | CHX counter-1 | HCV inh | Pf growth 96h | Shiga toxin inh | AMA1 RON2 block | others
O=C(c1ccoc1)N1CCC2(CC1)Oc1ccc(Cl)cc1C(=O)C21CC(c2cccnc2)=NO1 (stereo not drawn) | ? | -3 | 9% | ? | -8 | -6%
CC[C@H](C)[C@H](NC(=O)CNC(=O)[C@@H](NC(=O)[C@@H](NC(=O)[C@H](Cc1ccc(O)cc1)NC(=O)[C@H](CC(C)C)NC(=O)[C@H](C)NC(=O)[C@H](CCC(N)=O)NC(=O)CNC(=O)[C@@H]1CCCN1C(=O)CNC(=O)[C@H](Cc1ccccc1)NC(=O)[C@H](Cc1cnc[nH]1)NC(=O)[C@@H](NC(=O)CNC(=O)[C@H](CCCNC(=N)N)NC(=O)[C@H](CCCNC(=N)N)NC(=O)[C@@H](NC(=O)[C@H](CC(N)=O)NC(=O)[C@@H](N)CS)[C@@H](C)O)[C@@H](C)CC)[C@@H](C)O)[C@@H](C)O)C(=O)O | nt | -8 | nt | nt | -4 | nt
Cn1nccc1C(=O)Nc1sc2c(c1C#N)CCCC2 | 25% | 16 | -9% | 24% | 16* | 2% | CHX counter-2=?
CC(C)c1nnc(NC(=O)CSc2nc3ccccc3s2)s1 | 8% | 3 | 11% | nt | 50* | -17% | CHX counter-2=1%
O=C(c1ccco1)N1CCN(CCCCOc2cccc3ccccc23)CC1 | ? | 7 | -29% | ? | 37* | -15% | CHX counter-2=0%
CCCCc1ccc(NS(=O)(=O)N(C)C)cc1 | 24% | 2 | 16% | 10µM* | 72* | 39% | CHX counter-2=3%
COC(=O)Cc1ccc(OC2(C)CCN(Cc3ccc(-c4ccccn4)cc3)C2)cc1 (stereo not drawn) | nt | nt | nt | nt | nt | -8%
COc1ccc(OC)c(/C=N/Nc2nc(C)cc(=O)[nH]2)c1 | -7% | 5 | -17% | -5% | 10 | -1%
Cc1ccc(C)c(C(=O)CCC(=O)Nc2ccc(N3CCN(C)CC3)cc2C)c1 | nt | nt | ? | nt | nt | 4%
CCC(=O)N1CCN(c2ccccc2NC(=O)c2ccc([N+](=O)[O-])o2)CC1 | ? | 7 | ? | 62% | 55* | -17% | CHX counter-2=?
COc1cccc(C(=O)Nc2nnc(S(=O)(=O)Nc3cccc(C)c3)s2)c1 | 28% | -1 | -8% | 0% | -1 | 7%
Fc1ccc(-c2csc3ncnc(Cl)c23)cc1 | 0.23µM* | 0 | 10% | ? | 13 | -1%
CCOc1ccc(/C(O)=C2\C(=O)C(=O)N(c3ccccn3)C2c2ccccc2F)c(C)c1 (stereo not drawn) | nt | nt | nt | nt | nt | -3%
C=CCn1c(=S)[nH]c2cc(-c3ccccc3)sc2c1=O | 32% | 0 | -3% | 8% | 39* | 57% | CHX counter-2=?
CC(C)[C@@H]1NC(=O)[C@H](CCCCN)NC(=O)[C@@H](Cc2c[nH]c3ccccc23)NC(=O)[C@H](Cc2ccc(O)cc2)NC(=O)[C@@H](NC(=O)[C@H](N)Cc2ccccc2)CSSC[C@@H](C(=O)N[C@@H](Cc2c[nH]c3ccccc23)C(N)=O)NC1=O | nt | -15 | nt | nt | -9 | nt
Cc1ccc(-n2nnnc2Sc2nc([N+](=O)[O-])nn2C)cc1 | 4.1µM* | -6 | 1% | 20% | -8 | 0%
CCOC(=O)CC(=O)CSc1ncc(C(=O)OCC)c(N)n1 | 47% | 2 | 13% | 10% | 16 | -5%
Cc1cccnc1N(C(=O)Nc1ccccc1)C1=NCC(C)(C)S1 | ? | 7 | 1% | -22% | 90 | 87%
COCC1CCN(Cc2cn(Cc3ccccc3)nc2-c2cc3ccccc3o2)CC1 | ? | -3 | -9% | 31% | 14 | 0%
CCOC(=O)c1sc(=S)n(-c2ccc(C)cc2)c1N | ? | 7 | -19% | ? | 27 | -1%
O=c1c2ccccc2sc2nc(C3CCCCC3)n(Cc3ccco3)c(=O)c12 | 1.7µM* | 3 | -5% | 6.6µM* | 24* | -13% | CHX counter-2=-1%
